# PubChem BioAssay (NCATS)
# Results filed as inconclusive are left out. Values without a mark were called inactive. The call rests on the fitted dose curve; in most records, active means well fitted inhibition curve with a large enough effect; inconclusive means small, poorly fitted or top-dose-only effect; inactive means no such curve, though single readings can be large or run the other way.
# Target: Retinaldehyde dehydrogenase 3 (Homo sapiens) (UniProt P47895)
# Experiment: qHTS for Inhibitors of the Aldehyde Dehydrogenase Family (ALDH1A3) Primary screen (AID 2061315);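 further: plate controls were DMSO vehicle for no effect and reference inhibitor for full effect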
# Settings: ALDH inhibition qHTS; series mostly up to 56 µM; activity change, negative = inhibition: at the top concentration
row,SMILES,"activity change, negative = inhibition"
1,C=C1C(=O)OC2/C=C(\CO)CC/C=C(\C=O)C(OC)C(OC(=O)C(C)CC)C12 (centres undefined),-27.3% [at 28 µM]
2,CC(=O)OC1C[C@@]2(C)[C@@H](CC[C@@H](C)[C@]23Cc2c(O)cc4c(c2O3)CNC4=O)C(C)(C)[C@@H]1O (some centres undefined),1.86% [at 28 µM]
3,C/C1=C/CCC2=CC(OC2=O)C(C)(C)/C=C/C1=O (centres undefined),-0.844%
4,Cn1c(=O)c2nc(/C=C/c3cccc(Cl)c3)n(C)c2n(C)c1=O,3.85% [at 114 µM]
5,CC(=O)OC1CCC2(C)C(CCC3(C)C2CC=C2C4C(C)C(C)CCC4(C)CCC23C)C1(C)C(=O)O (centres undefined),4.96% [at 28 µM]
6,CC1CCC(=O)CC(O)C(O)CC(=O)O1 (centres undefined),-9.62%
7,C/C=C(\C)C(=O)OCC1OC(OC2OC(COC(=O)/C(C)=C/C)C(OC3OC(CO)C(OC(=O)/C(C)=C/C)C(OC(=O)/C(C)=C/C)C3O)C(O)C2O)C(O)C(O)C1OC1OC(CO)C(OC(=O)/C(C)=C/C)C(OC(=O)/C(C)=C/C)C1O (centres undefined),17.9% [at 16.9 µM]
8,C=C1CC(=O)C2OC2(C)CC2OC(=O)C(=C)C2C(O)C1OC(=O)/C(C)=C\C (centres undefined),0.954%
9,C=C(C)C1Cc2cc(C(=O)OC3OC(CO)C(O)C(O)C3O)ccc2O1 (centres undefined),-18.9%
10,COc1cc(CO)cc(OC)c1O[C@@H]1O[C@H](CO)[C@@H](O)[C@H](O)[C@H]1O,-19.1%
11,COC(=O)C1=CO[C@@H](O[C@@H]2O[C@H](CO)[C@@H](O)[C@H](O)[C@H]2O)[C@@H]2C(CO)=CC[C@]12O,-6.21% [at 28 µM]
12,CCC(C)/C=C(C)/C=C/C1=CC2=C(Cl)C(=O)C(C)(OC(C)=O)C(=O)C2=CN1C(CCC(=O)O)C(=O)O (centres undefined),-8.25% [at 28 µM]
13,C=C[C@](C)(O)CC[C@H]1C(C)=CC(=O)[C@H]2C(C)(C)CCC[C@]12C,1.66%
14,Cn1nccc1-c1ccccc1Oc1ccc(S(=O)(=O)Nc2nccs2)cc1C#N,12%
15,C=C1CC2C3(C)C(OC(C)=O)CC(=O)OC(C)(C)C3C(O)C(OC(C)=O)C2(C)C2C(=O)OC(C)C(=O)C12C (centres undefined),-1.15% [at 28 µM]
16,OCC1OC(Oc2cc(O)c3c(c2)OC(c2ccc(O)cc2)C(O)C3)C(O)C1O (centres undefined),-0.571% [at 28 µM]
17,C[C@@H]1O[C@@H](O[C@H]2[C@H](O[C@H]3[C@H](O[C@H]4CC[C@@]5(C)C(CC[C@]6(C)C5CC=C5[C@@H]7CC(C)(C)CC[C@]7(C(=O)O[C@@H]7O[C@H](CO)[C@@H](O[C@@H]8O[C@@H](C)[C@H](O)[C@@H](O)[C@H]8O)[C@H](O)[C@H]7O)CC[C@]56C)C4(C)C)OC[C@H](O)[C@@H]3O)O[C@H](CO)[C@@H](O)[C@@H]2O)[C@H](O)[C@H](O)[C@H]1O (some centres undefined),-3.58% [at 11.2 µM]
18,CCC(C)/C=C(C)/C=C/C1=CC2=CC(=O)C3(C)OC(C)(O)C(C(=O)OC)C3C2=CO1 (centres undefined),-10.9% [at 28 µM]
19,Cc1c(CN2CCN(C(=O)C(C)O)CC2)sc2c(N3CCOCC3)nc(-c3cnc(N)nc3)nc12 (centres undefined),-15.2%
20,CC(C)CC1(C(=O)OCc2ccc(O[C@@H]3O[C@H](CO)[C@@H](O)[C@H](O)[C@H]3O)cc2)CC(=O)OC(C(=O)O)CC(=O)OCC2OC(O1)C(OC(=O)/C=C/c1ccc(O)cc1)C(O)C2O (some centres undefined),1.11% [at 16.9 µM]
21,COc1ccc(CCO[C@@H]2O[C@H](CO[C@@H]3OC[C@H](O)[C@H](O)[C@H]3O)[C@@H](O)[C@H](O)[C@H]2O)cc1,-10.5% [at 28 µM]
22,CCOC(=O)c1c(C)nn(-c2cccc([N+](=O)[O-])c2)c1C,-3.59%
23,C=C(C)C(=O)OC1CC2(C)OC(=CC2=O)C(=C)CC2OC(=O)C(=C)C12 (centres undefined),12.7%
24,CC(C)C[C@@H]1NC(=O)[C@@H]2C[C@@]34C[C@@H]5[C@@]6(C)CCCC(C)(C)C6CC[C@@]5(C)N(c5ccccc53)[C@H]4N2C1=O (some centres undefined),0.0356% [at 28 µM]
25,C/C(=C/CO)CC[C@@H]1[C@@]2(C)CCC[C@](C)(C(=O)O)C2CC[C@@]1(C)O (some centres undefined),1.51%
26,CC(=O)OCC1OC(OC2COC(OC3COC(OC4C(OC5C(CO)OC(OC6CCC7(C)C(CCC8(C)C7CC=C7C9CC(C)(C)CCC9(C(=O)OC9OC(CO)C(O)C(O)C9OC9OCC(OC%10OCC(O)(CO)C%10O)C(O)C9O)C(O)CC78C)C6(C)C)C(O)C5O)OCC(O)C4O)C(O)C3O)C(O)C2O)C(OC(=O)/C=C/c2ccccc2)C(O)C1OC(C)=O (centres undefined),-8.22% [at 11.2 µM]
27,C=CC1(C)CC(OC(=O)/C(C)=C\COC(C)=O)C(C(=C)C(=O)O)C(O)C1C(=C)CO (centres undefined),1.93% [at 28 µM]
28,O=C1N(CC2CCCCN2)CCN1c1ccccc1 (centres undefined),-8.87%
29,CC1(C=O)CCCC2(C)C1CCC13CC(CO)C(CCC12)C3 (centres undefined),-15.8%
